Reference: publication PMC7862700, “An all-to-all approach to the identification of sequence-specific readers for epigenetic DNA modifications on cytosine”

What was measured:
Experiment in all cases: DAPPL (digital affinity profiling via proximity ligation, sequencing); 10 mM Tris-HCl pH 7.5, 50 mM NaCl, 1 mM DTT, 4% glycerol, room temperature, 30 min; GST-TFs on glutathione beads, 16-mer random dsDNA library, 0.1% formaldehyde crosslink after washing; high values mean tight binding
FLI1 = target: T1, FLI1 (Homo sapiens, UniProt Q01543 1-452); conditions: protein: recombinant; tags: N-terminal GST; dsDNA, one strand shown
T1 sequence: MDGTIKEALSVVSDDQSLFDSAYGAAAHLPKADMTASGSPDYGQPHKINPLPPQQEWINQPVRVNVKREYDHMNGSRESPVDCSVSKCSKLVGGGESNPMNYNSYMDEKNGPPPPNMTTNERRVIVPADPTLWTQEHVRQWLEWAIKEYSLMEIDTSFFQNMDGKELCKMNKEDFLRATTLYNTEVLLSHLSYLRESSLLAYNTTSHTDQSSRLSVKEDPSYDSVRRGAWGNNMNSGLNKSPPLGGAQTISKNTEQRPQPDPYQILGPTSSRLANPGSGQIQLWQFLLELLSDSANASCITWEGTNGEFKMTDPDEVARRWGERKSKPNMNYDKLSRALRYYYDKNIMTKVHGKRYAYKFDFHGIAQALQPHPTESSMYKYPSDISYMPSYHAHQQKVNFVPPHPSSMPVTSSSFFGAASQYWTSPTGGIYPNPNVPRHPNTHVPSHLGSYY
How it was run: (§1)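 Yeast served to express human transcription factors as GST fusions, which were then captured on glutathione beads and labelled with DNA barcodes. Pooled with a tag-only sample, they were incubated with 200 nmole of a 16-mer random double-stranded DNA library for 30 min at room temperature in Tris/NaCl/DTT/glycerol buffer, washed, crosslinked with 0.1% formaldehyde, ligated by proximity, amplified by PCR and sequenced. Dividing each hexamer's read frequency for a factor by its frequency for the tag-only sample gives the binding signal.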

ELK1 = target: T2, ELK1 (Homo sapiens, UniProt P19419 1-428); conditions: protein: recombinant; tags: N-terminal GST; dsDNA, one strand shown
T2 sequence: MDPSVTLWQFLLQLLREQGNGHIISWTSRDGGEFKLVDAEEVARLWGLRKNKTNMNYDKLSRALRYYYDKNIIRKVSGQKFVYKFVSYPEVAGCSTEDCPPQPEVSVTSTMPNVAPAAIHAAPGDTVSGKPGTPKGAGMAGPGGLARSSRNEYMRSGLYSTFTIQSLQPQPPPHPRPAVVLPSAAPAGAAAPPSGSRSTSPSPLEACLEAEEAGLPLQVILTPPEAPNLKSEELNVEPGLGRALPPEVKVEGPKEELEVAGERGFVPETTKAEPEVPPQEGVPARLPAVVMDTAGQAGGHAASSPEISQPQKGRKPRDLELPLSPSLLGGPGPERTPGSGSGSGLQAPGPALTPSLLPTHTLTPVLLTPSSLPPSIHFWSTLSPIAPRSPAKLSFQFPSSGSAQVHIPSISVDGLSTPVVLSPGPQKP
How it was run: as §1

GABPA = target: T3, GABPA (Homo sapiens, UniProt Q06546 1-454); conditions: protein: recombinant; tags: N-terminal GST; dsDNA, one strand shown
T3 sequence: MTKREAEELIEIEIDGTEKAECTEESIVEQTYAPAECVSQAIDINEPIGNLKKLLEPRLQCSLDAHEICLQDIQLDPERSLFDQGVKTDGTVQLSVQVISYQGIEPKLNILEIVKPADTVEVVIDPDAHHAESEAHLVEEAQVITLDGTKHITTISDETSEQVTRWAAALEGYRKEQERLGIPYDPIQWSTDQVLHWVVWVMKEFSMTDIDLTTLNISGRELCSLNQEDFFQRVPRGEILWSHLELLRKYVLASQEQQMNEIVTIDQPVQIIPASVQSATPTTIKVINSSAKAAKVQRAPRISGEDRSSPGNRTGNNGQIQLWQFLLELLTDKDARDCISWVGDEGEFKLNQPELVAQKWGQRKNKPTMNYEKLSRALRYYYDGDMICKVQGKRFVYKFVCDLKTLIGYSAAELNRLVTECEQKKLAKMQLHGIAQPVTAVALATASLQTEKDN
How it was run: as §1

ERG = target: T4, ERG (Homo sapiens, UniProt P11308 1-479); conditions: protein: recombinant; tags: N-terminal GST; dsDNA, one strand shown
T4 sequence: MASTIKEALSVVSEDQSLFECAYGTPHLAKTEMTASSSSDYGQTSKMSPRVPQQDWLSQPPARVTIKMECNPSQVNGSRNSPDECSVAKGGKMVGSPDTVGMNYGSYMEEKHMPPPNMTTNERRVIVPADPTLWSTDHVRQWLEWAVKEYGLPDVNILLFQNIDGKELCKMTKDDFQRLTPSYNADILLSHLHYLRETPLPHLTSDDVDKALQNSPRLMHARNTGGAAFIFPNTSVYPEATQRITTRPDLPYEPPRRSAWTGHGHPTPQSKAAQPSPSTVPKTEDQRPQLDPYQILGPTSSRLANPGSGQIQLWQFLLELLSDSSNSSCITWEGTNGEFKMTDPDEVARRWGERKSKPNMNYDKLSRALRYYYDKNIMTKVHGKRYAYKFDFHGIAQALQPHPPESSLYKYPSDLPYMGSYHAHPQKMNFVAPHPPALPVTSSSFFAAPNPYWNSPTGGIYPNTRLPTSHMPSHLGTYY
How it was run: as §1

ELF1 = ELF1 (Homo sapiens, UniProt P32519 1-619); conditions: protein: recombinant; tags: N-terminal GST; dsDNA, one strand shown
How it was run: as §1

EHF = target: T5, EHF (Homo sapiens, UniProt Q9NZC4 1-300); conditions: protein: recombinant; tags: N-terminal GST; dsDNA, one strand shown
T5 sequence: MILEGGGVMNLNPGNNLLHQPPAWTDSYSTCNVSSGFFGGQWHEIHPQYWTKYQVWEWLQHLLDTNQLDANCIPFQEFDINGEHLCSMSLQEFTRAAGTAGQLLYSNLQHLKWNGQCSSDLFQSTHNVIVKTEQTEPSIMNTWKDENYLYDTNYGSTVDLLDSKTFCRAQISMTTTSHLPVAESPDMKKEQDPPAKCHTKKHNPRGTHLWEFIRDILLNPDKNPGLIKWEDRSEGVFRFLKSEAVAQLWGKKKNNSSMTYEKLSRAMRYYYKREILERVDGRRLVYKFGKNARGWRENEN
How it was run: as §1

SPI1 = SPI1 (Homo sapiens, UniProt P17947 1-270); conditions: protein: recombinant; tags: N-terminal GST; dsDNA, one strand shown
How it was run: as §1

SPIB = SPIB (Homo sapiens, UniProt Q01892 1-262); conditions: protein: recombinant; tags: N-terminal GST; dsDNA, one strand shown
How it was run: as §1

ELK3 = target: T6, ELK3 (Homo sapiens, UniProt P41970 1-407); conditions: protein: recombinant; tags: N-terminal GST; dsDNA, one strand shown
T6 sequence: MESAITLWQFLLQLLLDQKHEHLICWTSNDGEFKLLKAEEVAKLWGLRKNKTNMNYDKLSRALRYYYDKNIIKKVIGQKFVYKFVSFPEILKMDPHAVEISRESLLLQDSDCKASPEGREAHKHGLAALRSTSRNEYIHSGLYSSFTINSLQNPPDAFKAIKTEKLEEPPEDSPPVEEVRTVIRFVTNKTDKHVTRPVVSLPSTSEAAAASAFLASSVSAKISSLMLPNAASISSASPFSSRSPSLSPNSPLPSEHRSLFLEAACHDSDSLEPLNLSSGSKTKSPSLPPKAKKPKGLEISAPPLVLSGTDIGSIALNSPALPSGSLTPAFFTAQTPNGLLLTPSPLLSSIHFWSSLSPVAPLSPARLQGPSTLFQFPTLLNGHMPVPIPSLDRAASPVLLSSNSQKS
How it was run: as §1

FEV = target: T7, FEV (Homo sapiens, UniProt Q99581 1-238); conditions: protein: recombinant; tags: N-terminal GST; dsDNA, one strand shown
T7 sequence: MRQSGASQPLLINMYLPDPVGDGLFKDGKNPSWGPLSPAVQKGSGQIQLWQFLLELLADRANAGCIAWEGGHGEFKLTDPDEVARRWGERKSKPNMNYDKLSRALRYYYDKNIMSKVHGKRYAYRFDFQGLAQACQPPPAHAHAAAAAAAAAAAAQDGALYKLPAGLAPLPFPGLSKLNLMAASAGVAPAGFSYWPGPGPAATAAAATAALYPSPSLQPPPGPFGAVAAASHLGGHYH
How it was run: as §1

ETV5 = ETV5 (Homo sapiens, UniProt P41161 1-510); conditions: protein: recombinant; tags: N-terminal GST; dsDNA, one strand shown
How it was run: as §1

HSF1 = HSF1 (Homo sapiens, UniProt Q00613 1-529); conditions: protein: recombinant; tags: N-terminal GST; chain copies: 3; dsDNA, one strand shown
How it was run: as §1

SPIC = target: T8, SPIC (Homo sapiens, UniProt Q8N5J4 1-248); conditions: protein: recombinant; tags: N-terminal GST; dsDNA, one strand shown
T8 sequence: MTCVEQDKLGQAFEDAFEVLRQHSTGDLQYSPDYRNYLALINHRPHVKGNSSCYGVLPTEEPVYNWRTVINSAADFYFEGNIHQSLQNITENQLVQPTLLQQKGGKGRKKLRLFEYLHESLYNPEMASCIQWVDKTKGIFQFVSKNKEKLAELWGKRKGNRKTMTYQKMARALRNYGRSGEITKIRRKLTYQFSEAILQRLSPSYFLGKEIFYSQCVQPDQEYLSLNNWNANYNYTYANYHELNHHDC
How it was run: as §1

ELF4 = ELF4 (Homo sapiens, UniProt Q99607 1-663); conditions: protein: recombinant; tags: N-terminal GST; dsDNA, one strand shown
How it was run: as §1

ELK4 = target: T9, ELK4 (Homo sapiens, UniProt P28324-2 1-405); conditions: protein: recombinant; tags: N-terminal GST; dsDNA, one strand shown
T9 sequence: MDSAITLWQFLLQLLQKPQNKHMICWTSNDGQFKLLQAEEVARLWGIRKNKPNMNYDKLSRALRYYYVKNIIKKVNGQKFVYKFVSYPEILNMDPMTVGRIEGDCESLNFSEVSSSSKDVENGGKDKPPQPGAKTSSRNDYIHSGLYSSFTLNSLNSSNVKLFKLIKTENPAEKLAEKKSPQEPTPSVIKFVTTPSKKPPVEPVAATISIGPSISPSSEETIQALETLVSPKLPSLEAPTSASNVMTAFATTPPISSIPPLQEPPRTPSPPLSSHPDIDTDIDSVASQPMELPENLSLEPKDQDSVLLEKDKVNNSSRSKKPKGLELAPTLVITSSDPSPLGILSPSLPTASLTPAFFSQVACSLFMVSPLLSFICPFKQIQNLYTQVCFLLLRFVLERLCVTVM
How it was run: as §1

ETV2 = target: T10, ETV2 (Homo sapiens, UniProt O00321 1-342); conditions: protein: recombinant; tags: N-terminal GST; dsDNA, one strand shown
T10 sequence: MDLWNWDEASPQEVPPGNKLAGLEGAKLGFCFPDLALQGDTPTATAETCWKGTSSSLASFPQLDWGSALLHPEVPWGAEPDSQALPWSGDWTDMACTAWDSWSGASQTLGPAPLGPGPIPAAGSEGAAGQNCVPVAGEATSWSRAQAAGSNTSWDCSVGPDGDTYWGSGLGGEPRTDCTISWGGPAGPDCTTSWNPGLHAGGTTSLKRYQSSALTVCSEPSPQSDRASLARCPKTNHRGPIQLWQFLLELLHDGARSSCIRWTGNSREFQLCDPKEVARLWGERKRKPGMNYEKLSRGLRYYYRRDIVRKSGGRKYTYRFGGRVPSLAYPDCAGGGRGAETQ
How it was run: as §1

ELF3 = target: T11, ELF3 (Homo sapiens, UniProt P78545 1-371); conditions: protein: recombinant; tags: N-terminal GST; dsDNA, one strand shown
T11 sequence: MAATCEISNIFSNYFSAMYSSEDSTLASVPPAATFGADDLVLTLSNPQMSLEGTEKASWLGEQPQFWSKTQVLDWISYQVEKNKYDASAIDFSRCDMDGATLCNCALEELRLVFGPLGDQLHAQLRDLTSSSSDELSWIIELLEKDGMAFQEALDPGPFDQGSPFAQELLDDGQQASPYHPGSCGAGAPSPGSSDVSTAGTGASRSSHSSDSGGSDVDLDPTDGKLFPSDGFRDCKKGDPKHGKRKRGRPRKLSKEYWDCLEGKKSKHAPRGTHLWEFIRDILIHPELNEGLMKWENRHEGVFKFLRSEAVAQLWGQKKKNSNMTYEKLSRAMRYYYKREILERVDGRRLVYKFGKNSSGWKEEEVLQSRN
How it was run: as §1

CRX = CRX (Homo sapiens, UniProt O43186 1-299); conditions: protein: recombinant; tags: N-terminal GST; dsDNA, one strand shown
How it was run: as §1

ETV1 = ETV1 (Homo sapiens, UniProt P50549 1-477); conditions: protein: recombinant; tags: N-terminal GST; dsDNA, one strand shown
How it was run: as §1

Chain of SPIB (Q01892 whole entry): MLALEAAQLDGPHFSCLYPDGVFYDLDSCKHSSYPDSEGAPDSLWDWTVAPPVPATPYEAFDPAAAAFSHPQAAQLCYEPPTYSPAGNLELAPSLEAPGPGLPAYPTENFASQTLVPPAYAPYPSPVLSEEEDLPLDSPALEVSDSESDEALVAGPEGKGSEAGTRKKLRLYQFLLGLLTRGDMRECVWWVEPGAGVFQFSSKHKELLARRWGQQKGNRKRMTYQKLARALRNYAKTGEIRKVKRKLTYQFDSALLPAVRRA
Chain of ELF1 (P32519 whole entry): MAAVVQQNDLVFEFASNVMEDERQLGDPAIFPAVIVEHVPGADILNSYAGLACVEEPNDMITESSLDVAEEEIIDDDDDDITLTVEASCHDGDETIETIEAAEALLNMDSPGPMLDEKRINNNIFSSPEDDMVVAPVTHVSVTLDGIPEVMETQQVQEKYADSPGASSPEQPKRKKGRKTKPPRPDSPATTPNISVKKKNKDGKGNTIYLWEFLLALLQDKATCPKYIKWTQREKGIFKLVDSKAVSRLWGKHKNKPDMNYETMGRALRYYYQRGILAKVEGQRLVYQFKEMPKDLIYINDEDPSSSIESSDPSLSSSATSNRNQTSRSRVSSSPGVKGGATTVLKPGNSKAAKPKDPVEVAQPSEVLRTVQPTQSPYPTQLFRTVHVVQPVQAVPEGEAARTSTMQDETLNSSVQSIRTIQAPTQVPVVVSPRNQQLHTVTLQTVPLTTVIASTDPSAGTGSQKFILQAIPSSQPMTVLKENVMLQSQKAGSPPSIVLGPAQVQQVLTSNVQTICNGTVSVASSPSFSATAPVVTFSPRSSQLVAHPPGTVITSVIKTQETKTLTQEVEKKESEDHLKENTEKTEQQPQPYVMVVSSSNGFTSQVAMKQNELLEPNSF
Chain of ELF4 (Q99607 whole entry): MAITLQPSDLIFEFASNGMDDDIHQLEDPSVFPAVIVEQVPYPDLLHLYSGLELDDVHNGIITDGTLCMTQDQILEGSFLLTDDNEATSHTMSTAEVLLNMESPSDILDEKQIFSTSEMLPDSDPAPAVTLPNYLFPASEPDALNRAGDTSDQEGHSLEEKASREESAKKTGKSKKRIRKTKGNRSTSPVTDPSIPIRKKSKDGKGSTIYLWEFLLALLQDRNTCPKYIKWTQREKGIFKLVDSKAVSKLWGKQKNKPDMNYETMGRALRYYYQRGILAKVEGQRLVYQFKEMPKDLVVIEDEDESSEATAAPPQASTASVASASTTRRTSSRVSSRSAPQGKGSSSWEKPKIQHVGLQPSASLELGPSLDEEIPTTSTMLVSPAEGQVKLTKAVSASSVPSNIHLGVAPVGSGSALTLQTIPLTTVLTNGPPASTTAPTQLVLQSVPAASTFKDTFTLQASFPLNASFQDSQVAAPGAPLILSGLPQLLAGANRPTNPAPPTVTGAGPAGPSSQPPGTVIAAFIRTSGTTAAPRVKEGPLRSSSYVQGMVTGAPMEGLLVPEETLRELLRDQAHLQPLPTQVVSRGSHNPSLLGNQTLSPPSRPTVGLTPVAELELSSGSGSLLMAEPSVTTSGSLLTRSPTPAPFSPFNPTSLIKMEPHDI
Chain of ETV5 (P41161 whole entry): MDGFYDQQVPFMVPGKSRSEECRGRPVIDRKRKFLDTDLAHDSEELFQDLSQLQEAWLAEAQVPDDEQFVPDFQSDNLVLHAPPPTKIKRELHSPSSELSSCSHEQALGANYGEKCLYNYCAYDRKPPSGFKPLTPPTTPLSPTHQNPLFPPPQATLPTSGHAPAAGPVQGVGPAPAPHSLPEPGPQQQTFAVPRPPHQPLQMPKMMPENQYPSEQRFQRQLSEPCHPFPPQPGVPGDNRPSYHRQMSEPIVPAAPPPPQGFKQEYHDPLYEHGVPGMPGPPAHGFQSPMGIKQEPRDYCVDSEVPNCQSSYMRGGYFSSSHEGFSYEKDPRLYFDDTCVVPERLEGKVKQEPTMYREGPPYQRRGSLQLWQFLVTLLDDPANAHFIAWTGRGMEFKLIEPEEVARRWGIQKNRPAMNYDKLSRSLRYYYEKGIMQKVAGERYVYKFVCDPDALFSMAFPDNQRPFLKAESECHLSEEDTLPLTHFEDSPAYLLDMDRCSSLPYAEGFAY
Chain of ETV1 (P50549 whole entry): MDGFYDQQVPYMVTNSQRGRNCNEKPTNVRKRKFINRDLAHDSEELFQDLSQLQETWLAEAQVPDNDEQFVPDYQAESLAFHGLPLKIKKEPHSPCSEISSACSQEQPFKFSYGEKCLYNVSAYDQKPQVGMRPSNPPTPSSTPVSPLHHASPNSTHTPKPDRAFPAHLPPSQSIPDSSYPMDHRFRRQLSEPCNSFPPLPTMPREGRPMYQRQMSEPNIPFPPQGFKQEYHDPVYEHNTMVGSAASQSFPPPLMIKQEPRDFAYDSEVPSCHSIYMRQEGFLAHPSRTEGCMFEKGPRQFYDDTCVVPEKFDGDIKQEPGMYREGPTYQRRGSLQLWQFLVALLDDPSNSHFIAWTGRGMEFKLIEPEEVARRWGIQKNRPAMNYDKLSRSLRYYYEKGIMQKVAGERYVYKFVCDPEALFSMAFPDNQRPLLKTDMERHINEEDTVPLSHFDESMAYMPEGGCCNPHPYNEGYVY
Chain of HSF1 (Q00613 whole entry): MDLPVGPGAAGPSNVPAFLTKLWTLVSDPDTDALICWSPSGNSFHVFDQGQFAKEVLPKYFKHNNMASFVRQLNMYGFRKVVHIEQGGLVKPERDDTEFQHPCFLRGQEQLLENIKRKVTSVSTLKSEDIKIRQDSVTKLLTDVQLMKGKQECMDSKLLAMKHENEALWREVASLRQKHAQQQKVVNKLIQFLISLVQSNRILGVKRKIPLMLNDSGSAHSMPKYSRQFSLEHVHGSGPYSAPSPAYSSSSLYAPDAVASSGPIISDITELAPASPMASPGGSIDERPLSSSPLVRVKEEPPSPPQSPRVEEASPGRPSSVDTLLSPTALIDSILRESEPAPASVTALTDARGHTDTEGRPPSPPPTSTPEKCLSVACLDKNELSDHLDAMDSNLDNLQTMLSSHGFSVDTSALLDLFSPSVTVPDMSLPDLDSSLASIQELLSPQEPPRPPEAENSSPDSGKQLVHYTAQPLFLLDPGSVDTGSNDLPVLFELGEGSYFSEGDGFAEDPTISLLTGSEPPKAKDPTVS
Chain of CRX (O43186 whole entry): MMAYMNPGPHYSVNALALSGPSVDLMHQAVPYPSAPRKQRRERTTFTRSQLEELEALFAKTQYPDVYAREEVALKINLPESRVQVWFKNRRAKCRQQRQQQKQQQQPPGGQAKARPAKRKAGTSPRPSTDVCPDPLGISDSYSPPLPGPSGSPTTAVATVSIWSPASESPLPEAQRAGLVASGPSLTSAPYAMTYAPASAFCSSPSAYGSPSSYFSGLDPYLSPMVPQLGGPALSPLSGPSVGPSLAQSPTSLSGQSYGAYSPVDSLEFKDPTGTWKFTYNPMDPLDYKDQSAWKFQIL

GGTATT was tested, and the binding signal (FLI1) was 1.2 fold enrichment (6-mer frequency, TF over GST control), the binding signal (ELK1) was 1.17 fold enrichment (6-mer frequency, TF over GST control) and the binding signal (GABPA) was 1.23 fold enrichment (6-mer frequency, TF over GST control). For the same sequence, the binding signal (ERG) was 1.24 fold enrichment (6-mer frequency, TF over GST control), the binding signal (ELF1) was 1.18 fold enrichment (6-mer frequency, TF over GST control) and the binding signal (EHF) was 1.19 fold enrichment (6-mer frequency, TF over GST control). For the same sequence, the binding signal (SPI1) was 1.16 fold enrichment (6-mer frequency, TF over GST control), the binding signal (SPIB) was 1.2 fold enrichment (6-mer frequency, TF over GST control) and the binding signal (ELK3) was 1.15 fold enrichment (6-mer frequency, TF over GST control). For the same sequence, the binding signal (FEV) was 1.1 fold enrichment (6-mer frequency, TF over GST control), the binding signal (ETV5) was 1.16 fold enrichment (6-mer frequency, TF over GST control) and the binding signal (HSF1) was 1.39 fold enrichment (6-mer frequency, TF over GST control). For the same sequence, the binding signal (SPIC) was 1.14 fold enrichment (6-mer frequency, TF over GST control), the binding signal (ELF4) was 1.12 fold enrichment (6-mer frequency, TF over GST control) and the binding signal (ELK4) was 1.14 fold enrichment (6-mer frequency, TF over GST control). For the same sequence, the binding signal (ETV2) was 1.12 fold enrichment (6-mer frequency, TF over GST control), the binding signal (ELF3) was 1.1 fold enrichment (6-mer frequency, TF over GST control) and the binding signal (CRX) was 1.66 fold enrichment (6-mer frequency, TF over GST control). For the same sequence, the binding signal (ETV1) was 1.16 fold enrichment (6-mer frequency, TF over GST control).
